“And” between values parts separate entries of the source, which are not always exact repeats. Equal values may be shown once. Results filed as inconclusive are left out. The source holds several records for some structures; these can differ, active in one and inactive in another. The source made the active and inactive calls. Unless noted, calls follow the shape of the dose curve; as a rule, active = well fitted curve in the direction sought with a large enough effect; inconclusive = small, poorly fitted or top-dose-only effect, or another doubt; inactive = no such curve, though single readings can be large; an effect the other way counts as inactive or inconclusive.
How the values were obtained:
[1] = qHTS assay to identify small molecule inhibitors of chordoma cells - UCH-2 (AID 1259356); also: potency is read from the fitted curve at half-maximal effect
[2] = P-glycoprotein substrates identified in KB-8-5-11 adenocarcinoma cell line, qHTS therapeutic library screen (AID 1346987); also: nearly all actives have a fitted effect of over 65% in size; also: potency is read from the fitted curve at half-maximal effect
Procedure, shortened: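 Luminescence from CellTiter-Glo, read 5 min after addition, quantified survival of KB-8-5-11 (P-gp-overexpressing) cells exposed to compounds for 72 h. AC50 was derived from concentration-response curves.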

[3] = NS1 protein of Zika virus - qHTS assay to identify small molecule inhibitors in human HEK 293 cells (AID 1347053); also: nearly all actives have a fitted effect of over 55% in size; also: potency is read from the fitted curve at half-maximal effect
Procedure, shortened: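 Readout was TR-FRET using paired anti-NS1 antibodies after 24 h infection of HEK 293 cells with ZIKV MR766 (MOI = 0.5). Compound preceded virus by 1 h; reduced signal reflects lower NS1 expression.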

[4] = qHTS of pediatric cancer cell lines to identify multiple opportunities for drug repurposing: Primary screen for TC32 cells (AID 1347089); also: nearly all actives have a fitted effect of over 60% in size; also: potency is read from the fitted curve at half-maximal effect
Procedure, shortened: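 Luminescent ATP read-out (CellTiter-Glo) of metabolically active TC32 cells after 48 h exposure. Concentration-response curves came from 11-point (MIPE, 0.78 nM–46 µM) or 8-point (NPC, 0.59 nM–46 µM) primary titrations; follow-up used 11 points.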

[5] = qHTS of pediatric cancer cell lines to identify multiple opportunities for drug repurposing: Primary screen for DAOY cells (AID 1347090); also: nearly all actives have a fitted effect of over 55% in size; also: potency is read from the fitted curve at half-maximal effect
Procedure, shortened: (§1)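 Eight- or eleven-point concentration series, 48 h treatment at 37 degrees C in growth media; readout CellTiter-Glo luminescence. Potency and efficacy were taken from the concentration-response curves.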

[6] = qHTS of pediatric cancer cell lines to identify multiple opportunities for drug repurposing: Primary screen for SJ-GBM2 cells (AID 1347091); also: potency is read from the fitted curve at half-maximal effect
Procedure, shortened: as §1

[7] = qHTS of pediatric cancer cell lines to identify multiple opportunities for drug repurposing: Primary screen for A673 cells (AID 1347092); also: nearly all actives have a fitted effect of over 45% in size; also: potency is read from the fitted curve at half-maximal effect
Procedure, shortened: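 Cell viability of A673 measured by CellTiter-Glo ATP luminescence after 48 hours compound exposure. Dilution series spanned 0.78 nM to 46 µM (MIPE, 11-point) or 0.59 nM to 46 µM (NPC, 8-point); bortezomib 2.3 uM positive control.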

[8] = Identifying Small Molecule Inhibitors of Pancreatic Cancer Stem Cells (Panc1, Adherent) (AID 1259362); settings: Potency: viability; also: potency is read from the fitted curve at half-maximal effect
Procedure, shortened: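 Endpoint: ATP-based luminescence, 48 h drug exposure. Bortezomib at 9.2 uM final as full-kill control; DMSO vehicle as negative control; activity normalized between vehicle and cell-free wells.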

[9] = Natriuretic polypeptide receptor (hNpr1) antagonism - Pilot counterscreen GloSensor control cell line (AID 1347045; calls by dose curve; also: potency is read from the fitted curve at half-maximal effect)
Procedure, shortened: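 Cells were first seeded and incubated overnight at 37C, then loaded with 2% GloSensor substrate for 2 h. Compounds were added for 30 min at room temperature, followed by a baseline read, 50 uM SNP and a final read after 20 min.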

[10] = target: Atrial natriuretic peptide receptor 1 (Homo sapiens) (UniProt P16066); assay: Natriuretic polypeptide receptor (hNpr1) antagonism - Pilot screen (AID 1347049; calls by dose curve;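 also: HEK293 cells with hNpr1 and GloSensor cGMP luciferase stimulated by 0.1 nM hNppA; agonist-evoked cGMP luminescence read 20 min after hNppA addition; series mostly up to about 58 µM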)
Atrial natriuretic peptide receptor 1 (Homo sapiens), sequence (P16066 whole entry, looked up): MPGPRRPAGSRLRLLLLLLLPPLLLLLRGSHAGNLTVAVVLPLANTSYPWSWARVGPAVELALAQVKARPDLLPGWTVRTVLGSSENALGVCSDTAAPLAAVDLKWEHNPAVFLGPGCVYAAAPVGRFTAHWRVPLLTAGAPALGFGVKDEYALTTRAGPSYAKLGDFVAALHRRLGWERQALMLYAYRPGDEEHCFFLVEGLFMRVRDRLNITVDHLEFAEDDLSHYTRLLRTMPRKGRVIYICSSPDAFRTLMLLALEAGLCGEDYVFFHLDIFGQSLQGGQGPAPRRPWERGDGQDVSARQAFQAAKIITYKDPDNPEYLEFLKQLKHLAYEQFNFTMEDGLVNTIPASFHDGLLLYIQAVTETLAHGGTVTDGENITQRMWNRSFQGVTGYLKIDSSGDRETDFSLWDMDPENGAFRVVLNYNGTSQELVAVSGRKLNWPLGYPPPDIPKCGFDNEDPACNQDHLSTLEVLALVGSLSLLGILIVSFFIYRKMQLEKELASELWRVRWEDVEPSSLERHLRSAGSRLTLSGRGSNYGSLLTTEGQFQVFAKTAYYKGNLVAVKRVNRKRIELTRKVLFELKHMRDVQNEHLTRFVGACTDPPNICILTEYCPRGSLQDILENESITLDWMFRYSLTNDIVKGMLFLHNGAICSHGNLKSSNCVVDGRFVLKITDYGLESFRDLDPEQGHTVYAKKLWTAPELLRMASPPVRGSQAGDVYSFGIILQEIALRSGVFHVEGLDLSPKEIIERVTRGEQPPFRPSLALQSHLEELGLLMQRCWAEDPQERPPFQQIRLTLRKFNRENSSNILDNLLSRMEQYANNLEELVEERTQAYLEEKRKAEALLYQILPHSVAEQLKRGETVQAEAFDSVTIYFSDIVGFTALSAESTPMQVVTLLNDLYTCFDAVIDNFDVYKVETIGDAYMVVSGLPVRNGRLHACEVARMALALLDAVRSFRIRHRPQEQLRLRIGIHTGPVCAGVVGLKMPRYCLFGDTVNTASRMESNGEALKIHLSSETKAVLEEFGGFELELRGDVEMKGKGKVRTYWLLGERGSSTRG
Procedure, shortened: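 Cells expressing receptor plus cGMP biosensor are seeded and incubated overnight at 37C, then loaded with GloSensor reagent (2% final) at room temperature for 2 h. Library compounds go on for 30 min. A pre-read precedes agonist (hNppA, 0.1 nM final) and a 20-min readout.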

[11] = target: Atrial natriuretic peptide receptor 2 (Homo sapiens) (UniProt P20594); assay: Natriuretic polypeptide receptor (hNpr2) antagonism - Pilot subtype selectivity assay (AID 1347050; calls by dose curve)
Atrial natriuretic peptide receptor 2 (Homo sapiens), sequence (P20594 whole entry, looked up): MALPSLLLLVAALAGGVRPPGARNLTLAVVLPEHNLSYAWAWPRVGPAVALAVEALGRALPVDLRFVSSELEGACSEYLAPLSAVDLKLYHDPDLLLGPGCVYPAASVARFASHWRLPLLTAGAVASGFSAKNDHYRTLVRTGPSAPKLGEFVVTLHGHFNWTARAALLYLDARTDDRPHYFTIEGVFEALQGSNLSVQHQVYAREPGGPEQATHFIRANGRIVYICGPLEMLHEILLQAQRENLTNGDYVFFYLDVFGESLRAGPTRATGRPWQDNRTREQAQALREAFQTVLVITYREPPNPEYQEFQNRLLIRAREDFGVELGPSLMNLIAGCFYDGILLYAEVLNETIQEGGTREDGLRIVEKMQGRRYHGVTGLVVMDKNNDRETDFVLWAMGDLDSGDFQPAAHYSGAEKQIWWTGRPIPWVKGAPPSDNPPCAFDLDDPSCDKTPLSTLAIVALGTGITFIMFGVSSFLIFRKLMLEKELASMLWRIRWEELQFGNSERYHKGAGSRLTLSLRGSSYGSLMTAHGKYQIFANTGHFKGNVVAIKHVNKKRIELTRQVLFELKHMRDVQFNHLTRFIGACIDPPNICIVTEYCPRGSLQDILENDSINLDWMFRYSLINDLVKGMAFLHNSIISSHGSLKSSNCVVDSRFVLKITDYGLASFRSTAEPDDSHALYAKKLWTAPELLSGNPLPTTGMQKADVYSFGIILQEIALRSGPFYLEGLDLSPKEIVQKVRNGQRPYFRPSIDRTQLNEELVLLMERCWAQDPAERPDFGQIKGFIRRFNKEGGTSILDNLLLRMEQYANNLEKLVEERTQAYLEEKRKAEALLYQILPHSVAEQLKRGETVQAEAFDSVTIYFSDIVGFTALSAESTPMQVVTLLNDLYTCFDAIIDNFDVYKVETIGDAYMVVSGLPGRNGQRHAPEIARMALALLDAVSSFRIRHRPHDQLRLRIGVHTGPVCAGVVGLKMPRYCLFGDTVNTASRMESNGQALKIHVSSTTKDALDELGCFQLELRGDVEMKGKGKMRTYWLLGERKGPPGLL
Procedure, shortened: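 Read-out: GloSensor luminescence (CCD imager), baseline vs post-stimulation. HEK293 cells expressing hNpr2; compounds pre-incubated 30-50 min at ambient temperature; hNppC 1 nM final, 20 min.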

[12] = target: Tyrosine-protein phosphatase non-receptor type substrate 1 (Homo sapiens) + Leukocyte surface antigen CD47 (Homo sapiens) (UniProt P78324+Q08722); assay: CD47-SIRPalpha protein protein interaction - LANCE assay qHTS validation (AID 1347057; active = well fitted curve in the direction sought with a large enough effect in the signal ratio, with a control signal flat, not every such curve was filed as active; the % refers to the signal ratio; also: series mostly up to about 38 µM)
Tyrosine-protein phosphatase non-receptor type substrate 1 (Homo sapiens) + Leukocyte surface antigen CD47 (Homo sapiens), sequence (P78324 whole entry, looked up, the tested form may be a part): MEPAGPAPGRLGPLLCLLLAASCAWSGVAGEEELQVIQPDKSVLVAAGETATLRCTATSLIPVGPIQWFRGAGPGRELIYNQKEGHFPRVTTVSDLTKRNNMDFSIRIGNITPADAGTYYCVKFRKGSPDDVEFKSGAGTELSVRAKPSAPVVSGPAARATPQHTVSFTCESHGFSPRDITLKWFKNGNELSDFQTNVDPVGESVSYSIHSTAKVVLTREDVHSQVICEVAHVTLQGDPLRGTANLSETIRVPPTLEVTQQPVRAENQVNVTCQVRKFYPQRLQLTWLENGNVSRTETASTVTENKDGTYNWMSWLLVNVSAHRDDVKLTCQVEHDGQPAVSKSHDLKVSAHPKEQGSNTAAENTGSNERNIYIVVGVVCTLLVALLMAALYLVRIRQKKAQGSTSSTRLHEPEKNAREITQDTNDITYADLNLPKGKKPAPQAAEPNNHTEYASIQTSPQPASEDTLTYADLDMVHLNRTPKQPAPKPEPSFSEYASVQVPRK
Tyrosine-protein phosphatase non-receptor type substrate 1 (Homo sapiens) + Leukocyte surface antigen CD47 (Homo sapiens), sequence (Q08722 whole entry, looked up, the tested form may be a part): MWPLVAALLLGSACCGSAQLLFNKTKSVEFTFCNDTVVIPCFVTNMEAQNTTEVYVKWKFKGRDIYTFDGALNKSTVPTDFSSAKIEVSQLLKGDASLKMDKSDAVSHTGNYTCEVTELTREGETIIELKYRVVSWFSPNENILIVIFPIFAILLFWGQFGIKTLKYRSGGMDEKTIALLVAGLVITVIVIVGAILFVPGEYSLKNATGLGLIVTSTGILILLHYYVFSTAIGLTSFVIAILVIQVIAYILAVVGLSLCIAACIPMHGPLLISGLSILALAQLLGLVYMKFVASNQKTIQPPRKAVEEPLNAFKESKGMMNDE
Procedure, shortened: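 Inhibition of soluble CD47/SIRPalpha ectodomain association by titrated compounds, measured as 665/615 nm time-resolved FRET ratio after sequential 30 min room-temperature incubations.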

[13] = target: Parathyroid hormone/parathyroid hormone-related peptide receptor (Homo sapiens) (UniProt Q03431); assay: qHTS for PTHR1 Agonists: Optimization Screen against the NCGC LOPAC library (AID 1347079);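 also: GloSensor cAMP luminescence in HEK-293 GP2 cells expressing human PTHR1 with IBMX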
Parathyroid hormone/parathyroid hormone-related peptide receptor (Homo sapiens), sequence (Q03431 whole entry, looked up): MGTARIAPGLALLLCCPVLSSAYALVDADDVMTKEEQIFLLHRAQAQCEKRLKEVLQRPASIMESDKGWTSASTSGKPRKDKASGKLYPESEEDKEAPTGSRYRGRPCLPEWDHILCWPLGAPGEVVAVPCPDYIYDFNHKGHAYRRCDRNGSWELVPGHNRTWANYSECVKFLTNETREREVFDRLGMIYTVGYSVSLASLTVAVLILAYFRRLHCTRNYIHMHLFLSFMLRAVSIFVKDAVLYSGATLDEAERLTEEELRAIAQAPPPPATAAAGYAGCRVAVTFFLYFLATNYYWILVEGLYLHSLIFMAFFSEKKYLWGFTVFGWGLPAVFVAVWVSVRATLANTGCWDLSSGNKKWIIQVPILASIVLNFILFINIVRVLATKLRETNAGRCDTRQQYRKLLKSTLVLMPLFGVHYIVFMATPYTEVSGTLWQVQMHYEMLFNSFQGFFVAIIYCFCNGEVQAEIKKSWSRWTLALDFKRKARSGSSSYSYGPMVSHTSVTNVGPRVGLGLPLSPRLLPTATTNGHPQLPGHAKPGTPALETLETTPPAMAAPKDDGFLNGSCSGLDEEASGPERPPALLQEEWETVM
Procedure, shortened: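 HEK-293 GP2 cells, PTHR1 + GloSensor cAMP; 3000 cells/well, o/n. Luciferin + IBMX 0.5mM each (stock), 1 hr 37C. Cpd titration, 1 hr 37C. Lum after 15 min RT. Ctrl M-PTH(1-15) top 10uM.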

Measured: Potency

CN(C)c1ccc(O)c2c1C[C@H]1C[C@H]3[C@H](N(C)C)C(=O)C(C(N)=O)=C(O)[C@@]3(O)C(=O)C1=C2O
inactive: [1] | [2] | [3] | [4] | [5] | [6]

CCC1=C(C)CN(C(=O)NCCc2ccc(S(=O)(=O)NC(=O)NC3CCC(C)CC3)cc2)C1=O (configuration not stated)
inactive: [1] | [2] | [3] | [4] | [5] | [6] | [7]

O=C(O)c1cccc(-c2noc(-c3ccccc3F)n2)c1
inactive: [1] | [2] | [3] | [4] | [5] | [6] | [7]

NS(=O)(=O)c1cc(C(=O)O)c(NCc2ccco2)cc1Cl
inactive: [1] | [2] | [3] | [4] | [5] | [6] | [7]

CCCCCCCCCCCCCCCCCCCCCCO
inactive: [1] | [2] | [3] | [4] | [5] | [6] | [7]

Cc1ncc([N+](=O)[O-])n1CC(C)O (configuration not stated)
inactive: [1] | [2] | [3] | [4] | [5] | [6] | [7]

c1ccc2[nH]c(-c3cscn3)nc2c1
inactive: [1] | [2] | [3] | [4] | [5] | [6] | [7]

Cc1cc(=O)oc2cc(O)ccc12
inactive: [1] | [2] | [3] | [4] | [5] | [6] | [7]

Cc1cc(=O)c2c(O)c3c(O)cc(=O)c4c3c3c(cc(O)c1c23)C(C)(C)C=4O
inactive: [3] | [4]
active: [1] 6.51 µM | [2] 1.46 µM and 4.69 µM | [5] 1.16 µM and 18.7 µM | [6] 332 nM

CC1Cc2ccccc2N1NC(=O)c1ccc(Cl)c(S(N)(=O)=O)c1 (configuration not stated)
inactive: [1] | [2] | [3] | [4] | [5] | [6] | [7]

CC1=C(C)C(=O)C(C(CCCCCC(=O)O)c2ccccc2)=C(C)C1=O (configuration not stated)
inactive: [1] | [2] | [3] | [4] | [5] | [6]

C[Se]CCC(N)C(=O)O (configuration not stated)
inactive: [1] | [2] | [3] | [4] | [5] | [6] | [7]

Nc1cc(C(Cl)=C(Cl)Cl)c(S(N)(=O)=O)cc1S(N)(=O)=O
inactive: [1] | [2] | [3] | [4] | [5] | [6] | [7]

COc1c(O)cc2c(c1O)[C@@H]1O[C@H](CO)[C@@H](O)[C@H](O)[C@H]1OC2=O
inactive: [1] | [2] | [3] | [4] | [5] | [6] | [7]

Cc1nc(Nc2ncc(C(=O)Nc3c(C)cccc3Cl)s2)cc(N2CCN(CCO)CC2)n1
inactive: [2] | [3] | [4]
active: [8] 20.9 µM | [5] 23.5 µM and 8.41 µM | [6] 18.7 µM and 15 µM | [7] 3.72 µM and 3.35 µM

CC(C)Oc1ccc2c(=O)c(-c3ccccc3)coc2c1
inactive: [1] | [3] | [4] | [5] | [6] | [7]

Cc1cccc(C)c1OCC(=O)N[C@@H](Cc1ccccc1)[C@@H](O)C[C@H](Cc1ccccc1)NC(=O)[C@H](C(C)C)N1CCCNC1=O
inactive: [1] | [3] | [4] | [5]
active: [7] 23.5 µM

COC1=C(OC)C(=O)C(CCCCCCCCCCO)=C(C)C1=O
inactive: [1] | [2] | [3] | [4] | [6]
active: [7] 26.6 µM and 23.5 µM

Nc1ccc(S(N)(=O)=O)cc1
inactive: [1] | [2] | [3] | [4] | [5] | [6] | [7]

CCc1nc(N)nc(N)c1-c1ccc(Cl)cc1
inactive: [1]
active: [3] 9.35 µM | [4] 3.74 µM and 11.7 µM | [5] 5.31 µM and 18.7 µM | [6] 2.66 µM and 4.18 µM | [7] 10.6 µM and 14.8 µM

CC(=O)N1CCN(c2ccc(OC[C@H]3CO[C@](Cn4ccnc4)(c4ccc(Cl)cc4Cl)O3)cc2)CC1
inactive: [1] | [10] | [11] | [3] | [12] | [13] | [4]
active: [9] 18.5 µM

COc1c2occc2cc2ccc(=O)oc12
inactive: [1] | [3] | [4] | [5] | [6] | [7]

O=C(O)c1cc(=O)c2c(OCC(O)COc3cccc4oc(C(=O)O)cc(=O)c34)cccc2o1
inactive: [1] | [3] | [4] | [5] | [6] | [7]

C=C(c1ccc(C(=O)O)cc1)c1cc2c(cc1C)C(C)(C)CCC2(C)C
active: [6] 26600 nM
inactive: [1] | [2] | [3] | [4] | [7]

CCCCN(CCCC)CCC(O)c1cc2c(Cl)cc(Cl)cc2c2cc(C(F)(F)F)ccc12 (configuration not stated)
inactive: [1] | [3] | [4] | [5] | [7]

O=C(NCC1CCCCN1)c1cc(OCC(F)(F)F)ccc1OCC(F)(F)F (configuration not stated)
inactive: [1] | [3] | [4]

Clc1ccc(C(Cn2ccnc2)OCc2c(Cl)cccc2Cl)c(Cl)c1 (configuration not stated)
active: [7] 21.1 µM and 18.7 µM
inactive and 14.8 µM (active): [3]
inactive: [1] | [4] | [5] | [6]
